Screening data from PubChem.
D2 ag-1 – agonists of human D2 dopamine receptor (beta-arrestin). DiscoveRx PathHunter D2 beta-arrestin, luminescence, 90 min; 100% = 57 uM dopamine signal. AID 624465. 360,000 tested, 0.084% active. P14416. activation, % (concentration not given with the values); in the data active means activation above about 40%
Target sequence (P14416 whole entry, looked up): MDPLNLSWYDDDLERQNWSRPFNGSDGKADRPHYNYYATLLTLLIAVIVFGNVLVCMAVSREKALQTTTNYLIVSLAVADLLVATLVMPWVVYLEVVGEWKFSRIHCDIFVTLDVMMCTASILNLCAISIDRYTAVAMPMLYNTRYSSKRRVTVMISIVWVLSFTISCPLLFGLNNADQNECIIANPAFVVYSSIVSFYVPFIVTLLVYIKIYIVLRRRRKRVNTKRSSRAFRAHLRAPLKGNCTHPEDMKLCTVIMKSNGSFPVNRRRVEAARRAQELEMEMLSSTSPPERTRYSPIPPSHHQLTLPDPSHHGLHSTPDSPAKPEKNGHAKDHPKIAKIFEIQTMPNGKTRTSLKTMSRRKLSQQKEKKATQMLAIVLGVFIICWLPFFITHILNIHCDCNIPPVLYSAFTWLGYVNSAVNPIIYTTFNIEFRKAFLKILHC
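Agonist mode: compounds alone added to overnight-plated D2 PathHunter cells for 90 min at 37 C, with 57 uM final dopamine (EC100) defining full response. Beta-arrestin recruitment detected by chemiluminescent reagent, read after 1 h at ambient temperature.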
D2 antag – antagonists of human D2 dopamine receptor; HEK293 TREx D2 cells, calcium flux, dopamine EC80; 340,000 tested, 2% active; inhibition, % at 10 µM; in the data active means inhibition above about 30%; inactive means below that, where a call was filed; further: 0% is about no effect
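Calcium flux kinetic readout in an inducible HEK293 TREx D2 line plated overnight at 30 C. After 180 s compound exposure, an EC80 dopamine challenge follows with another 180 s kinetic read to detect antagonism.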
D2 ag-2 – activates the human D2 dopamine receptor | AID 485358 | HEK293 T-REx D2 cells, calcium flux agonist mode | P14416 | activation, % at 2 µM | 340,000 tested, 0.53% active;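 active means activation over 3 SD above normal in the single-dose calcium agonist read, cut at about 30% in these data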; further: 0% is about no effect
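Tetracycline-induced HEK293 Trex cells with D2 receptor force-coupled to calcium signaling, plated overnight at 30 C and loaded with no-wash calcium dye. Calcium flux read kinetically for 180 s after compound addition; responses flag agonists.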
D2 PAM-1 – positively modulates the human D2 dopamine receptor allosterically | potentiation, % at 10 µM | P14416 | AID 485347 | 340,000 tested, 0.34% active | HEK293 T-REx D2, calcium flux, EC20 dopamine potentiation;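 active means potentiation over 3 SD above the plate norm, cut at about 30% in these data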; further: 0% is about no effect
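Cells plated with tetracycline inducer and held overnight at 30 C; calcium dye loaded 30–90 min at room temperature; baseline taken, compound added and read 180 s; EC20 dopamine then added and read 180 s.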
D2 PAM-2 – human D2 receptor positive allosteric modulation | P14416 | DiscoveRx D2 beta-arrestin cells, luminescence, 90 min; 100% = 57 uM dopamine signal | potentiation, % (test concentration not listed) | 360,000 tested, 0.23% active | AID 624464; in the data active means potentiation above about 50%
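PathHunter D2 cells, attached overnight at 37 deg C, received compound in DMSO plus dopamine at EC20 (50 nM final) for 90 min at 37 deg C. Beta-arrestin recruitment was read as luminescence after 1 h with detection reagent at ambient temperature.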
The depositor's hits bear a star; u = inconclusive; x = no result shown. Most compounds without a hit are left out; they make up all but 2.4% or so of the library.

SMILES | D2 ag-1 | D2 antag | D2 ag-2 | D2 PAM-1 | D2 PAM-2
Cc1cccc(N(CC(=O)N2CCCC2)S(=O)(=O)c2ccccc2)c1 | -0.8 | x | x | x | 2.0
CCOC(=O)c1c(-c2ccc(OC)cc2)cn2ccccc12 | -3.2 | 62.0* | -0.6 | -0.6 | -13.2
Cc1ccc(SCCOCCN2CCc3ccccc3C2)cc1 | -4.8 | 75.0* | -1.1 | -24.4 | -20.7
CCOc1ccccc1NC(=O)CSc1nnnn1-c1ccccc1 | 0.4 | 31.1* | 1.7 | -1.7 | -6.7
CS(=O)(=O)N1CCN(c2ccccc2NC(=O)c2cccnc2Cl)CC1 | -4.2 | 32.8* | 0.0 | -1.3 | -4.9
COc1ccc(OCCN2CCN(S(=O)(=O)c3ccccc3C(F)(F)F)CC2)cc1 | -0.1 | 12.2 | 0.5 | -2.9 | -1.2
CCC(=O)Nc1ccc(N/C(N)=N/c2nc(C)cc(C)n2)cc1 | -2.7 | 1.9 | 0.5 | 4.3 | -20.5
CN(C(=O)c1ccc(COc2ccccc2Br)o1)c1ccccc1 | 2.9 | 44.2* | -1.2 | -15.9 | -2.0
Cc1ccc([N+](=O)[O-])cc1NC(=O)Nc1onc(C)c1C | -10.2 | 46.6* | -1.9 | -20.3 | -56.4
COc1ccc(C(C)=O)cc1CC(=O)Nc1cccc(S(=O)(=O)N2CCOCC2)c1 | -2.4 | 32.8* | 0.4 | -10.5 | -1.5
COc1cccc(C2=NOC(C(=O)Nc3ccc4c(c3)OCO4)C2)c1OC (stereo not given) | 0.8 | 59.8* | 0.1 | -24.9 | -15.6
Cc1ccc(S(=O)(=O)N(C)c2ccc(C(=O)NCc3ccccn3)cc2)cc1 | 1.9 | 56.7* | -0.5 | -12.1 | -7.4
CSc1ccccc1NC(=O)Nc1cccc(Cl)c1 | -1.1 | 36.2* | 0.8 | -19.8 | -11.3
CCOc1ccc(Oc2nc(NCC(C)C)nc(N3CCOCC3)n2)nn1 | x | x | -0.2 | 0.9 | x
CCNC(=S)N(CCc1c(C)[nH]c2ccc(OC)cc12)Cc1cccnc1 | 0.5 | -18.9 | -0.8 | 33.0* | 5.4
CCCNCC1C(Oc2ccc(Cl)cc2)C(=O)N1c1ccccc1C (stereo not given) | -4.8 | 50.9* | 1.0 | -22.6 | -21.8
CCc1ccc(NC(=O)COC(=O)c2nc3nc(C)cc(C)n3n2)cc1 | 0.5 | 40.6* | -0.2 | 37.3* | -10.6
CCN(c1ccccc1)S(=O)(=O)c1ccc(NC(=O)c2nc(SC(C)C)ncc2Cl)cc1 | x | x | 1.7 | 14.8 | x
CCc1ccccc1OCCCCN1CCCCC1 | 1.6 | 89.4* | 0.0 | -26.8 | -15.7
COc1ccc(O)c(/C=N/NC(=O)CCC(=O)Nc2cccc(C)c2)c1 | -2.7 | -5.0 | 0.1 | -5.5 | -7.3
Cc1ccccc1-c1cc(C(=O)N/N=C/c2cccnc2)c2ccccc2n1 | -2.7 | 32.5* | 11.6 | -2.3 | -14.4
COc1ccc(C2=NOC(C(=O)NCc3ccc(F)cc3)C2)cc1OC (stereo not given) | 1.0 | 8.5 | -0.1 | 37.0* | -7.7
Cc1ccc(NC(=O)C2CCN(S(=O)(=O)c3cccc4nonc34)CC2)cc1 | 5.1 | x | x | -5.7 | 1.9
COc1cc(NC(=O)c2ccccc2OCc2ccccc2)cc(OC)c1OC | -0.5 | -3.6 | -1.0 | -7.2 | 55.6*
CCN(C(=O)COC(=O)/C(C#N)=C/c1ccc(OC)cc1)C1CCS(=O)(=O)C1 (stereo not given) | -3.0 | 35.6* | -0.2 | -16.1 | 1.9
SMILES | D2 ag-1 | D2 antag | D2 ag-2 | D2 PAM-1 | D2 PAM-2
COc1ccc(Cc2noc(CN(C)C3CC(C)(C)NC(C)(C)C3)n2)cc1OC | -6.3 | 10.0 | -0.9 | 6.3 | -4.6
O=C(CCCN=C1NS(=O)(=O)c2ccccc21)OCc1cc([N+](=O)[O-])cc2c1OCOC2 | 5.0 | -7.8 | 1.2 | 6.5 | -18.6
c1cc2c(cc1Cn1cnnn1)OCO2 | -2.6 | 1.5 | 0.2 | -13.1 | -16.2
COCCNC(=O)C1(C)Cc2c(-c3ccc(N(C)C)cc3)ccnc2O1 (stereo not given) | 2.8 | x | x | x | -4.0
COc1ccc(OC)c(NC(=O)C2(C)CCN2Cc2ccccc2OC(F)F)c1 (stereo not given) | 108.2* | x | x | x | 17.6
CN1CCN(C(=O)c2cc3c(c(-c4cccc(-c5cc6ccccc6o5)c4)n2)[C@@H](CCO)N(S(=O)C(C)(C)C)C3)CC1 (stereo not given in full) | -3.6 | x | x | x | -8.7
COCCNC(=S)N(CCc1c(C)[nH]c2ccc(C)cc12)Cc1cc(OC)c(OC)c(OC)c1 | 4.3 | 31.3* | -0.1 | 4.2 | 4.0
CCC1CCCCN1CCCNC(=O)CS(=O)Cc1nc(-c2ccc(OC)c(OC)c2)oc1C (stereo not given) | -3.9 | 35.6* | 2.0 | 2.2 | -8.2
Cc1ccc(/C=C/C(=O)O)cc1S(=O)(=O)N1CCc2ccccc21 | -5.5 | -7.9 | 1.1 | -4.8 | -17.2
CCOC(=O)N1CCN(C(=O)CN(c2cccc(Cl)c2)S(=O)(=O)c2ccccc2)CC1 | x | x | 1.1 | -4.3 | x
O=C1NC[C@@H](Cc2cccc3ccccc23)N(CC2(c3ccccc3)CC2)C1=O | -1.0 | 11.9 | 0.2 | 32.4* | 2.5
COCCNC(=O)C1(C)CCN(C(=O)COc2ccc(Cl)cc2Cl)C1 (stereo not given) | -5.2 | x | x | x | -1.3
O=C(Nc1ccnn1C1CCN(Cc2ccccc2OC(F)F)CC1)c1cccc(F)c1 | -3.1 | 32.1* | 0.2 | -23.3 | -32.3
O=C(C1CCCN(S(=O)(=O)c2cccs2)C1)N1CCN(c2ccccc2F)CC1 (stereo not given) | x | x | -0.6 | 3.5 | x
COc1ccc(CNC(=O)CN(C)S(=O)(=O)c2ccc3c(c2)OCCO3)cc1OC | 1.6 | -13.8 | 0.6 | 13.0 | -1.8
COc1cccc(NC(=O)c2c(C)nn(-c3ccccc3)c2Cl)c1 | -4.2 | -17.3 | -0.3 | -1.2 | -2.4
COc1ccc2cc(CN(CCc3ccccc3)Cc3nnnn3CC3CCCO3)c(=O)[nH]c2c1 (stereo not given) | 0.9 | -29.8 | 1.8 | -7.3 | -12.2
O=C1CCC2(CCCCC2)N1 | -1.8 | x | x | x | -3.3
CC12CCC(C(=O)N(CSC(=S)N/N=C\c3ccccc3Cl)C1=O)C2(C)C (stereo not given) | 2.7 | -5.0 | -0.3 | 8.3 | -13.2
CC1CCc2nc3ncn(CC(=O)Nc4cccc(C#N)c4)c(=O)c3cc2C1 (stereo not given) | x | x | -0.1 | 2.3 | x
O=C(Nc1ccc(NC(=O)C2CC2)cn1)c1ccccc1 | 3.7 | 35.9* | 0.9 | 3.9 | 1.0
OCCN(Cc1ccccn1)Cc1ccccn1 | 8.8 | x | x | x | 9.7
COc1ccc(C(=O)NNC(=S)NC(=O)c2ccc(F)cc2)cc1Br | 7.6 | x | x | x | -9.1
Cc1ccc(C(=O)NNC(=S)NC(=O)c2ccccc2)cc1 | -5.3 | x | x | x | -26.6
Cc1oc(-c2ccccc2F)nc1CSCC(=O)NCc1ccc2c(c1)OCO2 | -3.6 | -4.4 | -2.5 | 33.2* | 7.8
O=[N+]([O-])c1nn(-c2ccc3c(c2)OCCO3)n(O)c1=NCCCO | u | 4.4 | -0.1 | 0.1 | 72.8*
